Reference: PubChem BioAssay (Tox21)
Records with an inconclusive call do not appear. Values without a mark were called inactive. The source made the active and inactive calls. Unless noted, calls follow the shape of the full dose curve.

Test system: not listed separately
Test: p53 small molecule agonists, cell-based qHTS assay (AID 1963582; active = well fitted activation curve with a large enough effect in the signal ratio in the repeat runs, not every such curve was filed as active; the % refers to the signal ratio)
Conditions: HCT-116 p53RE-bla reporter, beta-lactamase FRET ratio, 16 h; series mostly up to 66 µM; activation: at the top concentration
Procedure, shortened: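 Beta-lactamase reporter cells (p53RE-bla) treated with compounds for 16 h at 37 C; FRET substrate, 2 h, room temperature; fluorescence intensity.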
% is scaled to controls: 0 for no effect and ±100 for the full control effect.

SMILES	activation
CCOc1ccccc1N	-3.5%
CCCCCCC(=O)OCC	0.253%
CC1(C)S[C@@H]2[C@H](NC(=O)C(C(=O)O)c3ccccc3)C(=O)N2[C@H]1C(=O)O (stereo partly specified)	0.103% [at 30.3 µM]
CC(CC(C#N)(c1ccccc1)C(C)C)N(C)C (stereo unspecified)	-0.529% [at 30.3 µM]
O=P(O)(O)C(O)(Cc1cccnc1)P(=O)(O)O	-0.0335% [at 30.3 µM]
CCCCCCCC1CCCC1=O (stereo unspecified)	-1.61%

Biological target: 5-hydroxytryptamine receptor 2A (Homo sapiens) (UniProt P28223)
Test: 5-hydroxytryptamine receptor 2A (HTR2A) small molecule antagonists, cell-based qHTS assay (AID 1963586); also: nearly all actives have a fitted effect of over 45% in size; also: potency is read from the fitted curve at half-maximal effect
Conditions: HTR2A-CHO cells, DOI-induced calcium flux, fluorescence; series mostly up to 61.5 µM; activity, negative = inhibition: at the top concentration
Procedure, shortened: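 CHO cells stably expressing human HTR2A were plated for 18 h at 37 C, then loaded with calcium dye for 1 h. Compounds were preincubated 5 min at room temperature before DOI (4 nM solution) was added. Kinetic fluorescence was read for 3 min.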

Chain of 5-hydroxytryptamine receptor 2A (Homo sapiens) (P28223 whole entry, looked up): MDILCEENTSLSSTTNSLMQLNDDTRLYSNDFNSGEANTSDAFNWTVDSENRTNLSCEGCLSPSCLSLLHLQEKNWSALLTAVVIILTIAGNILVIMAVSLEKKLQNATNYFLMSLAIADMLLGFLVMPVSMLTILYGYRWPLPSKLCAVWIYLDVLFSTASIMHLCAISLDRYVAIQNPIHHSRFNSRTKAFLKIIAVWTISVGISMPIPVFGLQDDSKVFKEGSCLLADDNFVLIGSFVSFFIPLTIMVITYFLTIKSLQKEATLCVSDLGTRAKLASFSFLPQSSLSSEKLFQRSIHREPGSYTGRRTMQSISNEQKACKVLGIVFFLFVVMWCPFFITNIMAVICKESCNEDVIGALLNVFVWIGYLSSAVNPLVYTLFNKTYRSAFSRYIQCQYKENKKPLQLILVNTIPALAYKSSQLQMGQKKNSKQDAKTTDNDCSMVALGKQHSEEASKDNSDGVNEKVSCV

SMILES	activity, negative = inhibition	Potency
CC(C)OCC1CO1 (stereo unspecified)	85.4%	
CCCCCCC(CO)CCCC (stereo unspecified)	-24.9%	
S=C(SSSSSSC(=S)N1CCCCC1)N1CCCCC1	-4.42% [at 12.7 µM]	
CO[Si](CCCS)(OC)OC	11.3%	
NC(=O)C(=O)N/N=C/c1ccc([N+](=O)[O-])o1	5.33% [at 28.5 µM]	
CC(C)OC(=O)C(C(=O)OC(C)C)=C1SC=CS1	1.43% [at 28.5 µM]	
O=S(O)O	-15% [at 12.7 µM]	
O=C1O[C@@H]2[C@@H](O)[C@H](O)O[C@@H]2[C@H]1O	0.146%	
CCc1ccc(CC)cc1	-4.84%	
CC(C)(C)N(CCO)CCO	28.9%	
O=CCCc1ccccc1	6.99%	
Cc1oc(-c2ccccc2)nc1CCC(=O)c1ccc(CC2SC(=O)NC2=O)cc1 (stereo unspecified)	-9.8% [at 28.5 µM]	
CCCCNc1ccc(NCCCC)c2c1C(=O)c1ccccc1C2=O	-10.8% [at 12.7 µM]	
O=C(O)c1ccncc1	46.1%	
Clc1cc(Cl)c(-c2c(Cl)c(Cl)cc(Cl)c2Cl)cc1Cl	0.416% [at 28.5 µM]	
CCCCCCCCCCCCS(=O)(=O)Cl	6.87% [at 12.7 µM]	
CCNC(=O)N1CCN(CCCC(c2ccc(F)cc2)c2ccc(F)cc2)CC1		0.23 µM (active)
CC/C=C\CCOC(=O)c1ccccc1	2.04%	
CCc1cc(Cc2cc(CC)cc(C(C)(C)C)c2O)c(O)c(C(C)(C)C)c1	6.33%	
Clc1ccnc(Cl)n1	2.4%	
OCC(CO)(CO)COCC(CO)(CO)CO	2.76%	
OCc1ccccn1	-16.6% [at 28.5 µM]	
CCOC(=O)/C=C/C(=O)O	6.66%	
CCCCC	-46.9%	
Cc1ccc2c(c1)c1c3n2CCNC3CCC1 (stereo unspecified)		18.3 µM (active)
CC(C(=O)O)c1ccc(C(=O)c2ccccc2)s1 (stereo unspecified)	-23.2% [at 28.5 µM]	
CC1(C)S[C@@H]2[C@H](NC(=O)C(C(=O)O)c3ccccc3)C(=O)N2[C@H]1C(=O)O (stereo partly specified)	6.7% [at 28.5 µM]	
CC(CC(C#N)(c1ccccc1)C(C)C)N(C)C (stereo unspecified)	6.18% [at 28.5 µM]	
C=CCCCC	53.9%	
CCCCCCCC1CCCC1=O (stereo unspecified)	2.51%	
